Bioassay records: PubChem, National Center for Advancing Translational Sciences (NCATS)
PNC assembly inh: blocks assembly of the perinucleolar compartment; PC3M PTB-GFP, PNC prevalence imaging, 16 h; stronger effect = lower value; activity change (PNC), negative = inhibition, % at 10 µM; 140,000 compounds, 3.1% hits;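 active = readout at or below -70, meaning at least 70% loss of cells showing the perinucleolar compartment, a nuclear body marking cancer cells; inconclusive = readout between -30 and a set limit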
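Compounds are pinned in duplicate onto adhered PC3M cells stably expressing GFP-tagged PTB and incubated 16 h at 37 C. Cells are then fixed, nuclei stained with Hoechst, and PNC-positive cells counted.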
ALDH1A1 block: ALDH1A1 (human) enzyme inhibition; Potency, µM (highest dose often 75.3 µM), hits mostly inhibitors; 220,000 compounds, 7.3% hits; P00352; Purified ALDH1A1, NADH fluorescence, propionaldehyde substrate
HPGD block: inhibitors of human 15-hydroxyprostaglandin dehydrogenase (HPGD). 150,000 compounds, 4.3% hits. purified HPGD, NADH fluorescence kinetic, PGE2 substrate. P15428. Potency, µM, usual class: inhibitors
Target sequence (P15428 whole entry, looked up): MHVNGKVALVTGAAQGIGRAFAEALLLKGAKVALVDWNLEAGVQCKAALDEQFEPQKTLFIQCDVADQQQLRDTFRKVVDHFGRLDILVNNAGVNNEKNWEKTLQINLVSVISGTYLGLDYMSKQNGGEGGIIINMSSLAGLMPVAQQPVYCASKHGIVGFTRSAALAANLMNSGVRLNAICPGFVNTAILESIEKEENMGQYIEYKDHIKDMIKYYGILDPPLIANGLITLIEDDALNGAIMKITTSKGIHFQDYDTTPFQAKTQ
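20 nM HPGD preincubated 15 min at room temperature with compound in 50 mM Tris-HCl pH 8, 0.01% Tween 20. Started with 1 mM NAD+ and 30 uM prostaglandin E2; NADH fluorescence (360/450 nm) read 5 times over 30-s intervals, last minus first.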
Hits are given with their value; - = inactive; ? = inconclusive; . = not tested or not shown; ! = a repeat was not active; [ ] = another dose, or the depositor's remark. Rows were chosen to be rich in hits. Some 11% of all compounds tested hit in one or more screens of this group. Unless noted, calls come from the whole dose curve; as a rule, active = well fitted inhibition curve with a large enough effect (not every such curve was filed as active); inconclusive = small, poorly fitted or top-dose-only effect, or another doubt; inactive = no such curve, though single readings can be large or run the other way.

SMILES	PNC assembly inh	ALDH1A1 block	HPGD block
COc1ccc(CCNCc2ccncc2)cc1OC	-	12.6µM	-
O=S1(=O)N(CCN2CC=C(c3c[nH]c4cc(F)ccc34)CC2)c2cccc3c2N1CCC3	.	25µM	-
COC1=C(C)C(=O)c2c(c(COC(N)=O)c3n2C[C@@H]2[C@@H]3N2C)C1=O (some centres not stated)	.	-[13.5 µM]	-
COc1cc(CC2(CCc3ccncc3)C(=O)NC(=O)NC2=O)cc(OC)c1OC	.	-	.
CCCC[N+]12C3CC(C(CC)[C@H]1O)[C@@H]1C(O)C4(C[C@@H]12)c1ccccc1N(C)C34 (some centres not stated)	.	-	-
COc1ccc(CCNCc2ccccc2F)cc1OC	?	-	-
CCCN1CCC[C@@H]2Cc3n[nH]cc3C[C@H]21	.	-	-
C[C@]12C=CC(=O)C=C1CC[C@@H]1[C@@H]2CC[C@@]2(C)[C@H]1CC[C@]2(C)O	.	-	-
COc1cc(O)c(C(=O)c2ccccc2)cc1S(=O)(=O)O	.	12.6µM	-
C=C(C)[C@H]1C2C(=O)O[C@H]1[C@H]1OC(=O)[C@@]34O[C@@H]3C[C@]2(O)[C@@]14C	.	-	-
CCN(CC)C(=O)c1ccc(NC(=O)Nc2ccccc2F)cc1	.	-	.
NC(=NCCc1ccc(I)cc1)SCCCc1cnc[nH]1	.	-	-
C[C@@H](Cc1ccc(Cl)cc1Cl)NO	.	-[13.5 µM]	-
CC(C)(C)NC(=O)NC(=O)CN1CC=C(c2ccccc2)CC1	.	-	.
CCN1CCN(c2ccc(NC(C)=O)cc2Cl)CC1	.	-	.
COc1ccc(N2C(=O)CC(N3CC=C(c4ccccc4)CC3)C2=O)cc1 (configuration not stated)	?	10µM	?
Cc1cc2c(C(C)C)c(O)c(O)c(C=O)c2c(O)c1-c1c(C)cc2c(C(C)C)c(O)c(O)c(C=O)c2c1O	?	-	8.91µM!
CCCCC/C=C\C/C=C\CCCCCCCCCC(=O)NCCc1ccc(O)c(O)c1	.	-	-
Cc1noc(C(=O)Nc2sc3c(c2C#N)CCC3)c1Cl	-	12.6µM	25.1µM
Cc1cc(Cl)ccc1OCCCC(=O)NCc1cccs1	-	-	31.6µM
CCC(C)n1c(O)c(/C=N/NC(=O)c2ccncc2)c(=O)[nH]c1=S (configuration not stated)	-	-	-
COC1=C[C@H]2C3=C([C@H]2C1=O)[C@H](NC(C)=O)CCc1cc(OC)c(OC)c(OC)c13	.	-	-
CC1=CC(=O)NP(=O)(Oc2ccc3ccccc3c2)N1 (configuration not stated)	-	?	35.5µM
O=C(Nc1ccc(Br)cc1)c1cc(Br)cc(Br)c1O	.	?	-
Cc1cc(OC(=O)CCNC(=O)OC(C)(C)C)c2c3c(c(=O)oc2c1)CCC3	-109	1.8µM	?
SMILES	PNC assembly inh	ALDH1A1 block	HPGD block
C[C@@H](C(=O)O)c1ccc(-c2ccccc2)c(F)c1	.	-	28µM
CCCCOC(=O)COc1cc(C)cc2oc(=O)c3c(c12)CCC3	-	10µM	-
C[C@H](CCC(=O)O)C[C@H](C)C[C@H](C)C(=O)/C=C(\O)[C@H](C)C[C@H](C)C/C=C/[C@@H](C)[C@@H](O)[C@@H](C)[C@@H](O)C[C@@H]1CC[C@@](C)([C@H]2CC[C@@](C)([C@@H](C)O)O2)O1	.	-	-
O=C(/C=C\c1ccc(Cl)cc1)N[C@@]12CCC(=O)[C@@H]3Oc4c(O)ccc5c4[C@@]31CCN(CC1CC1)[C@@H]2C5	.	-	-
Cc1cc(C=C2C(=O)N(C)C(=S)N(C)C2=O)c(C)n1C1CCCC1	-	22µM	-
C=CCn1c(O)c(C(CC)=NCCc2ccccc2)c(=O)[nH]c1=O	?	-	-
CC/C=C\C/C=C\C/C=C\C/C=C\C/C=C\CCCC(=O)NCC(=O)O	.	-	-
CCN(CC)C(=O)c1ccc2c(c1)C1C(Cl)C(Sc3ccccc3[N+](=O)[O-])CC1C(C(=O)O)N2 (configuration not stated)	.	25.1µM	.
FC(F)(F)c1ccccc1CN1CCN(Cc2ccccc2)CC1	-	20µM	-
CCC1CN2CCC1CC2C(O)c1ccnc2ccccc12 (configuration not stated)	.	-	-
O=Cc1cn(Cc2ccc([N+](=O)[O-])cc2)c2ccccc12	-	2.24µM	-
COc1cc([C@@H]2c3cc4c(cc3[C@H](O)C3COC(=O)[C@@H]32)OCO4)cc(OC)c1OC (some centres not stated)	.	-	-
COc1cc(Cc2ccc(N)c(OC)c2)ccc1N	-113.4	?	-
c1cncc([C@H]2CCCCN2)c1	.	-	-
Cc1ccc(-n2c(O)c(/C=C3/C(c4ccccc4)=Nc4ccccc43)c(=O)[nH]c2=O)cc1	-	25.1µM	.
COc1ccc(C[C@@H]2NC[C@H](O)[C@@H]2OC(C)=O)cc1	.	-	-
Cc1cc(C=O)c(C)n1CC1CCCO1 (configuration not stated)	?	?	-
O=Cc1cn(Cc2ccc(F)cc2)c2ccccc12	.	0.126µM	.
CCC(C)n1c(O)c(/C=N/Nc2ccccc2)c(=O)[nH]c1=S (configuration not stated)	-	3.55µM	-
O=c1[nH]c(=S)n(C2CC2)c(O)c1/C=N/Nc1cccc2ccccc12	-	2.51µM	.
CC(C)(C)C(=O)C1C(=O)c2ccccc2C1=O	.	15.8µM	-
CCN1C(=O)C(=Cc2ccc(C)s2)C(=O)N(CC)C1=S	-	7.08µM	8.91µM
Cc1ccc(OP(=O)(Oc2ccc(C)cc2)Oc2ccc(C)cc2)cc1	.	-	-
CN1C2CCC1/C(=C/c1ccccn1)C(=O)/C2=C\c1ccccn1	-109.0	-	-
Cc1ccccc1-n1c(O)c(/C=N/c2nccs2)c(=O)[nH]c1=O	-	-	-
SMILES	PNC assembly inh	ALDH1A1 block	HPGD block
C=C(C)[C@]12C[C@@H](C)[C@@]34OC(Cc5ccccc5)(O[C@@H]1[C@@H]3C=C(COC(=O)Cc1cc(I)c(O)c(OC)c1)C[C@]1(O)C(=O)C(C)=C[C@@H]41)O2	.	-	-
COC1=CC(=O)OC(/C=C/c2ccccc2)C1 (configuration not stated)	?	-	-
CCCCC/C=C\C/C=C\C/C=C\C/C=C\CCCC(=O)N[C@H](C)CO	.	7.08µM!	-
c1cc(Cc2cnc[nH]2)ccn1	.	-	-
Cc1cc(OC(=O)CCCNC(=O)OC(C)(C)C)c2c3c(c(=O)oc2c1)CCC3	-	?	-
COc1cc(/C=N/NP(=S)(c2ccccc2)c2ccccc2)ccc1O	-	?	-
C=C1C([C@@]2(C)C(OC(C)=O)CC(=O)O[C@@](C)(COC(C)=O)C2CC(=O)OC)C(OC=O)C(OC(=O)C(OC(C)=O)C(C)CC)[C@]2(C)C(c3ccoc3)CC(=O)C12O (some centres not stated)	.	-	-
O=[N+]([O-])c1ccccc1CNCCc1ccc(F)cc1	-	?	-
c1ccc(N2CC3(CCNCC3)C2)cc1	.	-	-
COc1ccccc1N	.	?	-
CCOC(=O)c1ncn2c1CN(C)C(=O)c1cc(N=[N+]=[N-])ccc1-2	.	?	-
CCN(CCNc1ccc([N+](=O)[O-])c2cccnc12)S(=O)(=O)c1ccc(Cl)cc1	-	2.82µM	-
COc1cc(C2C(C#N)=C(N)Oc3cc(O)ccc32)cc(OC)c1OC (configuration not stated)	-91.1	?	-
CCc1cc2c(nc1CC)CCN(CC/C(C)=N/OC)C2	.	-[13.5 µM]	.
Cc1ccccc1-n1c(O)c(C=Nc2ccc(N(C)C)cc2)c(=O)[nH]c1=O	-	-	-
CCN(N=O)C(N)=O	.	-	-
